# Source: article PMC8384837, “Expanding the binding specificity for RNA recognition by a PUF domain”
# Target: PUM1 PUF domain R5-TRV (Homo sapiens, UniProt Q14671 828-1176, C1007T;Q1011V)
# Assay: yeast three-hybrid, YBZ-1, SC-Leu-His + 0.5 mM 3-AT, 4 days
# Settings: tags: N-Gal4 AD-HA kept; label: inside an RPR1-promoter hybrid RNA with tandem MS2 sites; ssRNA
# Procedure, shortened: (§1)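 Each repeat of the Pumilio-1 PUF domain was randomized at its three base-contacting residues, and these libraries were co-expressed from a centromeric plasmid with matching RNA elements in strain YBZ-1. After four days on SC-Leu (input) or SC-Leu-His + 0.5 mM 3-AT (selection), the repeat regions were PCR-amplified and Illumina-sequenced. The interaction score compares variant frequency between input and selection as a log change, computed in log2 with a pseudocount of 1 for absent variants.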
# PUM1 PUF domain R5-TRV, sequence (Q14671 828-1176 C1007T/Q1011V): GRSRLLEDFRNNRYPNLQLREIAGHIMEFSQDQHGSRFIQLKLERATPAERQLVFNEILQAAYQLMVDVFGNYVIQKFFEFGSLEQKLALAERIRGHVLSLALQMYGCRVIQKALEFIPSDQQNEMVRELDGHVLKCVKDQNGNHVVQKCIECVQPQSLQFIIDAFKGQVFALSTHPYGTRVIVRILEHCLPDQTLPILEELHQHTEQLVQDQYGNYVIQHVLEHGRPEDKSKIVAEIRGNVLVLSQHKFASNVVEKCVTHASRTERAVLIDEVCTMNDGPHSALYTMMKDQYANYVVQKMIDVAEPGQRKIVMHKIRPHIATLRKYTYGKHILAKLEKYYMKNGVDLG
row,Sequence,binding signal
1,GGCUAGAACUAGUGGAUCCCCCGGCGCCCGGCGGCUCGAGCCCGGGUAAGUGUGAAUAGUCUGCAUGCCGCCGGGCGCCAUGCCUGCAGGUCGACUCUAGAAAACAUG,3.38 log2 enrichment (interaction score)
2,GGCUAGAACUAGUGGAUCCCCCGGCGCCCGGCGGCUCGAGCCCGGGUAAGUGUUAAUAGUCUGCAUGCCGCCGGGCGCCAUGCCUGCAGGUCGACUCUAGAAAACAUG,3.28 log2 enrichment (interaction score)
3,GGCUAGAACUAGUGGAUCCCCCGGCGCCCGGCGGCUCGAGCCCGGGUAAGUGUAAAUAGUCUGCAUGCCGCCGGGCGCCAUGCCUGCAGGUCGACUCUAGAAAACAUG,4.29 log2 enrichment (interaction score)

# Target: PUM1 PUF domain R8-CYR (Homo sapiens, UniProt Q14671 828-1176, N1122C;Q1126R)
# Assay: as above
# Settings: tags: N-Gal4 AD-HA kept; label: inside an RPR1-promoter hybrid RNA with tandem MS2 sites; ssRNA
# Procedure, shortened: as §1
# PUM1 PUF domain R8-CYR, sequence (Q14671 828-1176 N1122C/Q1126R): as the sequence (Q14671 828-1176 C1007T/Q1011V) above, with T180C, V184Q, N295C, Q299R counted along it
row,Sequence,binding signal
1,GGCUAGAACUAGUGGAUCCCCCGGCGCCCGGCGGCUCGAGCCCGGGUAAGGGUAAAUAGUCUGCAUGCCGCCGGGCGCCAUGCCUGCAGGUCGACUCUAGAAAACAUG,2.63 log2 enrichment (interaction score)
2,GGCUAGAACUAGUGGAUCCCCCGGCGCCCGGCGGCUCGAGCCCGGGUAAGCGUAAAUAGUCUGCAUGCCGCCGGGCGCCAUGCCUGCAGGUCGACUCUAGAAAACAUG,4.19 log2 enrichment (interaction score)
3,GGCUAGAACUAGUGGAUCCCCCGGCGCCCGGCGGCUCGAGCCCGGGUAAGUGUAAAUAGUCUGCAUGCCGCCGGGCGCCAUGCCUGCAGGUCGACUCUAGAAAACAUG,4.59 log2 enrichment (interaction score)
